We go through six sequences from the supplement of paper PMC6555819.

Holding throughout (assay): PBM binding z-score (relative to random genomic background probes); higher = stronger binding; sequences stand for … in GC…GCGATTGACAGCGTAGAATGAAGG
The subject of assay [1] is FXR:RXRa (NR concentration 270 nM, RXRa partner concentration 90 nM). In a few lines: (§1)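 Ligand-free nuclear receptor dimers were bound for 1 h to custom Agilent 4×180K protein-binding microarrays. Detection used antibodies against each partner (one per run). Binding z-scores rest on regression-normalized fluorescence, with random background probes as the reference.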
The subject of assay [2] is LXRa:RXRa (NR concentration 270 nM, RXRa partner concentration 90 nM). The method in brief:
as §1

In assay [3] the test system is LXRa homodimer (NR concentration 270 nM). In a few lines:
as §1

Assay [4] deals with LXRb:RXRa (NR concentration 270 nM, RXRa partner concentration 90 nM). The method in brief:
as §1

Assay [5] has as its system LXRb homodimer (NR concentration 270 nM). In a few lines:
as §1

The test system of assay [6] is PPARa:RXRa (NR concentration 270 nM, RXRa partner concentration 90 nM). In a few lines: as §1
For assay [7], the system named is PPARg:RXRa (NR concentration 180 nM, RXRa partner concentration 90 nM). The method in brief: as §1
Assay [8] concerns PPARg:RXRa 270nM:90nM, anti-RXR (NR concentration 270 nM, RXRa partner concentration 90 nM). The method in brief:
as §1

In assay [9] the test system is PPARg:RXRa 30nM:10nM, anti-RXR (NR concentration 30 nM, RXRa partner concentration 10 nM). In a few lines: as §1
Assay [10] relates to PPARg:RXRa 90nM:30nM, anti-RXR (NR concentration 90 nM, RXRa partner concentration 30 nM). In a few lines:
as §1

Assay [11] relates to PPARg:RXRa DBDmut IVT, anti-RXR (DBD mutation: RXRa K156A/R161A, NR concentration 270 nM, RXRa partner concentration 90 nM). The method in brief:
as §1

Assay [12] deals with PPARg:RXRa IVT, anti-PPARg (NR concentration 270 nM, RXRa partner concentration 90 nM). The method in brief:
as §1

The test system of assay [13] is PPARg DBDmut:RXRa IVT, anti-PPARg (DBD mutation: PPARg1 K132A/R137A, NR concentration 270 nM, RXRa partner concentration 90 nM). The method in brief:
as §1

Assay [14] relates to PPARg DBDmut IVT, anti-PPARg (DBD mutation: PPARg1 K132A/R137A, NR concentration 270 nM). The method in brief: as §1
In assay [15] the test system is PPARg homodimer (NR concentration 180 nM). In a few lines: as §1
The test system of assay [16] is PXR:RXRa (NR concentration 270 nM, RXRa partner concentration 90 nM). The method in brief: as §1
The test system of assay [17] is PXR homodimer (NR concentration 270 nM). In a few lines:
as §1

Assay [18] relates to RARa:RXR (NR concentration 270 nM, RXRa partner concentration 90 nM). The method in brief:
as §1

The subject of assay [19] is RARa homodimer (NR concentration 270 nM). The method in brief:
as §1

For assay [20], the system named is RARb:RXRa (NR concentration 270 nM, RXRa partner concentration 90 nM). In a few lines:
as §1

As for ACAGACAGGTGACGAAGGTAACTCAGGCTATCAT, the PBM binding z-score in assay [1] was -0.34; in assay [2] it was -0.14; in assay [3], -0.233; in assay [4], -0.231; in assay [5], -0.858; in assay [6], 0.582. Also, the PBM binding z-score is 0.955 in assay [7]; 0.489 in assay [8]; -0.242 in assay [9]; 0.424 in assay [10]; 0.762 in assay [11]; 1.19 in assay [12]. In addition, the PBM binding z-score is 0.0336 in [13]; -0.57 in [14]; -0.168 in [15]; -0.208 in [16]; -0.237 in [17]; 0.144 in assay [18]. The PBM binding z-score turned out to be 0.0267 in assay [19] and 0.637 in [20].
Regarding GATACAGGGTCAAAGCCAGAGTACGCGTATTGAT, the PBM binding z-score in [1] is 7.15; in [2] it was 4.59; in assay [3] it was 0.214; in [4], 3.97; in assay [5] it was 0.158; in assay [6], 5.59. Also, the PBM binding z-score in assay [7] amounted to 5.42; in assay [8], 5.39; in assay [9], 2.26; in [10], 4.25; in assay [11], 2.68; in [12] it was 3.63. The PBM binding z-score in assay [13] is 1.47; in assay [14], 0.035; in [15] it was 2.25; in assay [16], 3.75; in assay [17], 0.314; in assay [18] it was 4.76. The PBM binding z-score was determined as 0.583 in assay [19] and 4.03 in assay [20].
As for GTACCAAGGTGAATAGGGCGTTGATGAGTAGGCG, the PBM binding z-score in [1] is 0.407; in assay [2] it was 0.248; in [3], -0.214; in [4] it was -0.0331; in assay [5], -0.614; in assay [6] it was 1.22. Further, the PBM binding z-score in assay [7] is 1.02; in [8], 0.756; in [9] it was -0.0867; in [10], 0.088; in assay [11], 1.79; in [12], 2.39. Further, the PBM binding z-score in assay [13] was 0.11; in [14], -0.0449; in assay [15] it was 0.629; in assay [16], -0.0283; in assay [17] it was 0.127; in [18], 0.434. Besides, the PBM binding z-score in assay [19] came out at 0.194; in assay [20], 1.5.
On to CCTACCAGGCCAGGGTCACTCAAGCATTTCGCTT, for which the PBM binding z-score in assay [1] is 2.09; in [2], 1.56; in assay [3] it was -0.206; in assay [4] it was 2.18; in assay [5] it was -0.678; in assay [6] it was 2.88. Further, the PBM binding z-score in assay [7] was 0.899; in [8] it was 1.61; in [9], -0.554; in assay [10], 0.539; in assay [11] it was -0.315; in [12], 1.13. Besides, the PBM binding z-score was -1.07 in [13]; -1.26 in assay [14]; 1.75 in [15]; 2.39 in assay [16]; 0.0777 in assay [17]; 2.79 in assay [18]. In addition, the PBM binding z-score was determined as 0.657 in assay [19] and 2.65 in assay [20].
For the sequence ACTATTAGTTGAGACAAGGGCAACCGATAGGTTG, the PBM binding z-score in assay [1] was 0.264; in assay [2], -0.00254; in assay [3], -0.143; in assay [4], -0.136; in [5] it was 0.202; in assay [6], 0.0106. Besides, the PBM binding z-score in [7] is 0.795; in assay [8] it was 0.412; in assay [9], 0.214; in assay [10] it was 0.411; in assay [11], -0.102; in assay [12], 0.38. The PBM binding z-score in assay [13] is 0.684; in assay [14] it was 0.362; in assay [15], 1.21; in [16], 0.594; in [17], 0.47; in assay [18], 0.553. Besides, the PBM binding z-score in assay [19] was 0.821; in [20], 1.17.
Turning to CAGCCTAGGTCAGGGCCAGTCTAGGAGGAACGTT, the PBM binding z-score in assay [1] is 1.43; in assay [2], 0.988; in assay [3], -0.566; in [4], 0.24; in assay [5], -1.33; in assay [6] it was 2. Besides, the PBM binding z-score is 0.484 in assay [7]; 0.9 in assay [8]; -0.591 in assay [9]; 0.125 in [10]; 1.23 in [11]; 1.44 in assay [12]. In addition, the PBM binding z-score was -1.02 in [13]; -1.49 in assay [14]; 0.16 in assay [15]; 0.386 in assay [16]; -0.83 in assay [17]; 1.06 in assay [18]. In addition, the PBM binding z-score is -0.6 in assay [19] and 3.28 in [20].
